Screens as filed in PubChem.
PABP FP inh: PABP poly(A) RNA binding inhibitors, primary screen, biochemical, fluorescence polarization, uHTS; Polyadenylate-binding protein 1 (Homo sapiens), P11940; inhibition, % at 35 µM; 290,000 compounds, 1% hits;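 note: calls also rest on retests at 20 µM and on dose response follow-up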
CRFR2-BP antag: antagonists of CRF-BP/CRF-R2 complex, primary screen, cell-based, HEK293, calcium dye fluorescence, uHTS. CRF-induced calcium fluorescence. inhibition, % at 11.8 µM. 350,000 compounds, 0.59% hits. AID 588475, 2011;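 active = inhibition of the ligand-induced calcium signal above about 50% at the single tested concentration, limit read from the data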
PABP1 MLLE inh: inhibitors of PABP1 MLLE–PAM2 peptide binding, primary screen, biochemical, fluorescence polarization, FITC-PAM2, GST-MLLE | inhibition, % at 20 µM | 360,000 compounds, 0.36% hits | Polyadenylate-binding protein 1 (Homo sapiens), P11940; in the data active = inhibition above about 35%, passing the limit was not always enough
PHOSPHO1 inh: PubChem AID 1565. 290,000 compounds, 1.1% hits. inhibition, % at 13.3 µM. Phosphoethanolamine/phosphocholine phosphatase (Homo sapiens), Q8TCT1. recombinant PHOSPHO1, absorbance phosphatase assay; in the data active = inhibition above about 60%
Target sequence (Q8TCT1 whole entry, looked up): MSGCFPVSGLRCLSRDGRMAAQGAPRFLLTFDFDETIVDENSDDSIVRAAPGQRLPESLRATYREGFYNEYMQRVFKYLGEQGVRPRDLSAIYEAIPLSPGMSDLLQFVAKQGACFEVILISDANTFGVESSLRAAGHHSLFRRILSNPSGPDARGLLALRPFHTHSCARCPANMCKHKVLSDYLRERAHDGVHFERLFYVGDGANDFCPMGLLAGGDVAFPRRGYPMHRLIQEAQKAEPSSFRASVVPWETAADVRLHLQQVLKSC
eIF4H inh: human eIF4H binding inhibitors, primary screen, translation initiation inhibitor project, biochemical, uHTS, fluorescence polarization; Eukaryotic translation initiation factor 4H (Homo sapiens), Q15056; 290,000 compounds, 0.94% hits; AID 2012, 2009; eIF4H fluorescence polarization binding assay; inhibition, % at 35 µM;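 note: calls also rest on retests at 20 µM and on dose response follow-up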
Each line names hits and unclear results; the compound was inactive in the other large screens. Sampled rows, rich in hits. Any-hit rate of the full collection: about 2.6%. Unless noted, the rule behind the calls is not given here.

Cc1ccc(-c2cnc(C(O)c3cc(F)cc(Cl)c3)[nH]2)cc1 (centres undefined)	none (no result: PABP FP inh, CRFR2-BP antag, PHOSPHO1 inh, eIF4H inh)
COc1ccc(S(=O)(=O)N2CCC(Nc3ccccc3Cl)CC2)cc1	PHOSPHO1 inh 61
Cn1cccc1/C=N/n1c(-c2ccc(Cl)cc2)n[nH]c1=S	PHOSPHO1 inh 65.6
CCOc1ccc2nc(N3CCC(C(=O)NC4CCCCC4)CC3)sc2c1	PHOSPHO1 inh 65
O=C1NC(=S)S/C1=C/c1ccc(OC(=O)c2ccco2)cc1	none
CN1OC[C@@H]2CN[C@H](c3ccc(-c4cc5ccccc5o4)cc3)C[C@@H]21	none (no result: PABP FP inh, PHOSPHO1 inh, eIF4H inh)
N#CC1=C2SCN(c3ccccc3)CN2C(=O)CC1c1c(Cl)cccc1Cl (centres undefined)	PHOSPHO1 inh 92
CCOc1ncccc1C(=O)OCC(=O)NCCCc1ccccc1	none (no result: PABP FP inh, PHOSPHO1 inh, eIF4H inh)
CCCNC(=O)C1(C)CCCN(Cc2cc(-c3ccccc3)nn2C)C1 (centres undefined)	none (no result: PABP FP inh, CRFR2-BP antag, PHOSPHO1 inh, eIF4H inh)
O=C(C(c1ccccc1)c1ccccc1)N1CCN(CCN2C(=O)c3cccc4cccc(c34)C2=O)CC1	CRFR2-BP antag 52.4
CSCCC(=O)N1CCN(CC(=O)N2CCCC2)CC1	none
O=C(CSCC(=O)N1CCCCC1)Nc1nc(-c2ccccc2)c(-c2ccccc2)s1	PABP FP inh 17, eIF4H inh 80
NC(=O)c1c(NC(=O)c2ccncc2)sc2c1CCCC2	none
O=C(O)c1cccc2cccc(-c3c4ccc(=O)c(O)c-4oc4c(O)c(O)ccc34)c12	CRFR2-BP antag 51.2 (no result: PABP FP inh, PHOSPHO1 inh, eIF4H inh)
Clc1ccccc1NN(Cc1ccncc1)c1ccccc1Cl	CRFR2-BP antag 53 (no result: PABP FP inh, PHOSPHO1 inh, eIF4H inh)
CCCCN1/C(=C/c2cccc[n+]2C)Sc2cc(NC(C)=O)ccc21	PABP FP inh 60.9
CCOC(=O)C1(Cc2cccc(OC)c2)CCCN(C(=O)c2cc(C)on2)C1 (centres undefined)	PHOSPHO1 inh 68
CCC1=NN2C(=N)/C(=C/c3c(C)nn(-c4ccccc4)c3Cl)C(=O)N=C2S1	PABP FP inh 11.2, eIF4H inh 74.4
COCCCNC(=S)Nc1ccccc1[N+](=O)[O-]	PHOSPHO1 inh 60
O=C(NC1CCS(=O)(=O)C1)c1cccc(S(=O)(=O)N2CCCC2)c1 (centres undefined)	none
Cc1ccc(C)c(NC(=O)CSc2ccc(-c3cccs3)nn2)c1	PABP FP inh 120, eIF4H inh 22
O=C(CNCc1ccncc1)Nc1cc(S(=O)(=O)N2CCCCC2)ccc1Cl	eIF4H inh 104
CN1C2C=C3C(C#N)=C(N)C(C#N)(C#N)[C@@H](c4cccs4)C3C1CC2 (some centres undefined)	PABP FP inh 53, eIF4H inh 59
O=C(O)CN1C(=O)/C(=C\c2cc(Br)ccc2OCc2ccccc2Cl)SC1=S	PABP FP inh 24, eIF4H inh 60 (no result: PHOSPHO1 inh)
O=C(CCN1CCOCC1)c1ccc2c(c1)OCCO2	PABP FP inh inconclusive
CCc1ccccc1OCc1nc2ccc(S(=O)(=O)N3CCOCC3)cc2[nH]1	none
N#Cc1ccc(-c2cccc3nccn23)cc1	none (no result: PABP FP inh, CRFR2-BP antag, PHOSPHO1 inh, eIF4H inh)
COc1ccc(S(=O)(=O)N2CCN(CC(=O)Nc3cccc(OC)c3)CC2)cc1	none
CCOC(=O)c1csc(NC(=O)C2=COCCO2)n1	PHOSPHO1 inh 71
Cc1ccc2nc(CSc3nc(C)ccc3C#N)[nH]c2c1	PHOSPHO1 inh 99.7
CC1CCN(C(=O)COC(=O)c2cc([N+](=O)[O-])ccc2N2CCOCC2)CC1	none (no result: PABP FP inh, PHOSPHO1 inh, eIF4H inh)
Cc1cccc(-n2c(CCn3nc(C)c([N+](=O)[O-])c3C)n[nH]c2=S)c1	PHOSPHO1 inh 96.9
C[C@@H]1CCC2[C@](C)(CO)[C@@H](O)CC[C@]2(C)[C@@]12CC[C@@](CO)(CC(=O)O)O2 (some centres undefined)	PABP1 MLLE inh 53
Cc1ccc(S(=O)(=O)NC(=O)C2(C)CCN2C(=O)c2ccccc2)cc1 (centres undefined)	none (no result: PABP FP inh, CRFR2-BP antag, PHOSPHO1 inh, eIF4H inh)
CC1=C(c2ccccc2)C(O)(c2ccccc2)C(C)C1=O (centres undefined)	CRFR2-BP antag 59 (no result: PABP FP inh, PHOSPHO1 inh, eIF4H inh)
CCCC(=O)N1CCC1(C)C(=O)Nc1cc(OC)c(OC)c(OC)c1 (centres undefined)	none (no result: PABP FP inh, CRFR2-BP antag, PHOSPHO1 inh, eIF4H inh)
C/C(CC(=O)Nc1cc(C)ccn1)=N\NC(=O)c1ccccc1C	PABP FP inh 25
O=C(CSc1nc2ncc(Br)cc2[nH]1)c1cccc([N+](=O)[O-])c1	none
CC(=O)c1cccc(NC(=S)NC(=O)c2ccccc2Cl)c1	none
COc1ccc(CN(C)C(=O)c2ccc(NC(=O)CC3SC(N4CCCCC4)=NC3=O)cc2)c(OC)c1 (centres undefined)	none (no result: PABP FP inh, PHOSPHO1 inh, eIF4H inh)
NC(=O)COC(=O)c1ccc(-c2ccc(O)cc2)cc1	CRFR2-BP antag 80
CC(=O)NC(Cc1cccc(F)c1)C(=O)NC1CCN(C(=O)c2cccc(C)c2)CC1 (centres undefined)	none
CC(=O)[C@@H]1[C@@H]2C(=O)N(Cc3ccccc3)C(=O)[C@@H]2C2c3ccccc3C=CN21 (some centres undefined)	PABP FP inh 112.4, eIF4H inh 95.9
O=C(COC(=O)c1ccc(Br)cc1)NCc1ccccc1	none
Cc1ccc(Cl)cc1-c1cc(C(=O)NCC2CCCCC2)[nH]n1	none (no result: PABP FP inh, CRFR2-BP antag, PHOSPHO1 inh, eIF4H inh)
COCCNC(=S)Nc1ccc(Cl)c(Cl)c1	PHOSPHO1 inh 64
O=C(Nc1ccc(NC(=O)C2CCCCC2)nc1)c1ccccn1	PHOSPHO1 inh 63
Cc1cc(C(=O)CSc2ncccn2)c(C)n1-c1cccc(F)c1	none
S=c1[nH]c(-c2ccccc2)cn1/N=C/c1ccncc1	PHOSPHO1 inh 69.9
O=C(NNC(=S)Nc1ccccc1)c1cccc(Br)c1	PHOSPHO1 inh 89
CC(c1ccco1)N(C(=O)c1ccccc1NS(=O)(=O)c1ccc(Cl)c([N+](=O)[O-])c1)c1ccccn1 (centres undefined)	CRFR2-BP antag 52
N#Cc1c(NCCCO)nc(NCc2ccccc2)c2c1CCN(Cc1ccccc1)C2	PABP FP inh inconclusive, eIF4H inh inconclusive
Cc1ccccc1-n1c(SCC(=O)Nc2ccccc2)nc2nc3c(cc2c1=O)CCCC3	eIF4H inh active
CCn1c(SCC(=O)N/N=C/C=C\c2ccco2)nc2ccccc21	none (no result: PABP FP inh, eIF4H inh)
CCN(CC)C(=S)SSC(=S)N(CC)CC	PHOSPHO1 inh 89.2
CC(=O)NC(c1ccc(F)c(F)c1)c1nc(-c2ccccc2C)cs1 (centres undefined)	none (no result: PABP FP inh, CRFR2-BP antag, PHOSPHO1 inh, eIF4H inh)
COc1ccccc1N1CCN(C(=O)CSc2nc(C)c(C)c(=O)[nH]2)CC1	none
Cc1cc(O)ccc1NC(=S)NC(=O)c1cncc(Br)c1	PABP1 MLLE inh 44
O=C(COC(=O)c1cccc(F)c1)NC(=O)NC1CCCC1	none (no result: PABP FP inh, PHOSPHO1 inh, eIF4H inh)
CCn1c(=O)cc(SCC(=O)N2CCN(c3ccccc3OC)CC2)c2ccccc21	PHOSPHO1 inh 62.6
O=C(Oc1c(CN2CCOCC2)cc(Cl)c2cccnc12)c1ccccc1	none
CC(C)Cn1cc(C(=O)N2CCC(C)CC2)c2c3ccccc3n(C)c2c1=O	CRFR2-BP antag 50
c1cc2c(cc1CNc1ccc(N3CCOCC3)cc1)OCO2	none (no result: PABP FP inh, PHOSPHO1 inh, eIF4H inh)
CCC1=NN2C(=N)/C(=C\c3ccc(SCc4ccco4)o3)C(=O)N=C2S1	PABP FP inh inconclusive, PHOSPHO1 inh 83.3, eIF4H inh inconclusive
